Measurements published in PubChem BioAssay.
Activity calls are given as the source filed them.

What was measured:
[1] = system: Plasmodium falciparum Sir2 (PF13_0152, Sir2A); test: pfSir2 binders on small-molecule microarrays, primary screen, biochemical, small-molecule microarray, 635 nm fluorescence (AID 1098); details: small-molecule microarray binding, fluorescence 635 nm; higher = more signal;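 also: score merges spot fluorescence intensity with its signal-to-noise ratio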
[2] = small-molecule microarray binders of probe aDKK1, primary screen, biochemical, biotinylated probe, 635/667 nm fluorescence (AID 1099); details: higher = more signal;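 also: score merges 667nm spot fluorescence with signal to noise across triplicate slides; reference of the scale not given here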
[3] = small-molecule microarray binders of probe aCHRDL2, primary screen, biochemical, biotinylated probe, 635/667 nm fluorescence (AID 1100); details: higher = more signal
[4] = splicing luciferase reporter signal modulators, primary screen, spliceosome inhibition project, cell-based, HEK293, splice +/- reporter (AID 1101); details: luminescence, 24 h, higher = more signal, called active from +8 up or from −8 down;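 also: HEK293 cells carrying a splicing-competent luciferase reporter gene; test concentration not given here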
[5] = biological target: Fibroblast growth factor 10 (Homo sapiens) (UniProt O15520); test: FGF10 binders on small-molecule microarrays, primary screen, biochemical, small-molecule microarray, 635 nm fluorescence (AID 1102); details: FGF10 binding, fluorescence 635 nm, higher = more signal
[6] = system: glycogen synthase kinase-3 (GSK3A per assay name; protocol says GSK3B); test: GSK3 binders on small-molecule microarrays, primary screen, biochemical, small-molecule microarray, 635 nm fluorescence, GSK3A (AID 1103); details: small-molecule microarray binding, fluorescence 635 nm; higher = more signal; also: the record names both GSK3A and GSK3B
[7] = biological target: Epidermal growth factor receptor (Homo sapiens) (UniProt P00533); test: EGFR binders on small-molecule microarrays, primary screen, biochemical, small-molecule microarray, 635 nm fluorescence (AID 1104); details: EGFR binding, higher = more signal;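 also: score merges 667 nm emission intensity with spot signal to noise over triplicate slides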
[8] = biological target: Follistatin-related protein 3 (Homo sapiens) (UniProt O95633); test: FSTL3 binders on small-molecule microarrays, primary screen, biochemical, small-molecule microarray, 635 nm fluorescence (AID 1105); details: FSTL3 binding, higher = more signal;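 also: score merges emission near 667 nm and signal to noise per printed spot across three slides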
[9] = biological target: Dickkopf-related protein 1 (Homo sapiens) (UniProt O94907); test: DKK1 binders on small-molecule microarrays, primary screen, biochemical, small-molecule microarray, 635 nm fluorescence scan (AID 1106); details: DKK1 binding, higher = more signal;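 also: score merges emission near 667 nm with signal to noise over three replicate slides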
[10] = system: Inhibin beta A chain (activin A); test: INHBA (activin A) binders on microarrays, primary screen, biochemical, small-molecule microarray, 635 nm fluorescence scan (AID 1107); details: small-molecule microarray binding, higher = more signal;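 also: mouse activin A protein probed at 4.33 µg/mL on printed slides; score merges bound-protein fluorescence near 667 nm with spot signal-to-noise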

Sequence of Dickkopf-related protein 1 (Homo sapiens) (O94907 whole entry, looked up): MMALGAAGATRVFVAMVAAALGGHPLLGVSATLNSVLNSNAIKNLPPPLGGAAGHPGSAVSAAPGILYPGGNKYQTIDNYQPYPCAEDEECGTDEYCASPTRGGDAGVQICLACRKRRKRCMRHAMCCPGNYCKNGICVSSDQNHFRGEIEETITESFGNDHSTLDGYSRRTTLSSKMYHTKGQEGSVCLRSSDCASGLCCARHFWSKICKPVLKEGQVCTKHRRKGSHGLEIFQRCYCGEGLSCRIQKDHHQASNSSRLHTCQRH
Sequence of Follistatin-related protein 3 (Homo sapiens) (O95633 whole entry, looked up): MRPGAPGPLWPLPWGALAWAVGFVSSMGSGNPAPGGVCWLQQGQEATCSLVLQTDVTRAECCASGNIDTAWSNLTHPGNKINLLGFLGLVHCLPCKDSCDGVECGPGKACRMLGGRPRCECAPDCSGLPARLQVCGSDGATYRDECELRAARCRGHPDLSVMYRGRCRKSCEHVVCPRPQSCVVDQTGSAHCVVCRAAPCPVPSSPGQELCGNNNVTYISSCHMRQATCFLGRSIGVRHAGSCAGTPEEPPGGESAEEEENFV
Sequence of Fibroblast growth factor 10 (Homo sapiens) (O15520 whole entry, looked up): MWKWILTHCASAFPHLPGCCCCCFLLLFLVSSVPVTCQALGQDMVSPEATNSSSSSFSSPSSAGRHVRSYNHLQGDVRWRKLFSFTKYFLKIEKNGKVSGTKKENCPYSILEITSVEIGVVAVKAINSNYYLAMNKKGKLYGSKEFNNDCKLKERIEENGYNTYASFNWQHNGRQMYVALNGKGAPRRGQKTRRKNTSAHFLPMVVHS
Sequence of Epidermal growth factor receptor (Homo sapiens) (P00533 whole entry, looked up): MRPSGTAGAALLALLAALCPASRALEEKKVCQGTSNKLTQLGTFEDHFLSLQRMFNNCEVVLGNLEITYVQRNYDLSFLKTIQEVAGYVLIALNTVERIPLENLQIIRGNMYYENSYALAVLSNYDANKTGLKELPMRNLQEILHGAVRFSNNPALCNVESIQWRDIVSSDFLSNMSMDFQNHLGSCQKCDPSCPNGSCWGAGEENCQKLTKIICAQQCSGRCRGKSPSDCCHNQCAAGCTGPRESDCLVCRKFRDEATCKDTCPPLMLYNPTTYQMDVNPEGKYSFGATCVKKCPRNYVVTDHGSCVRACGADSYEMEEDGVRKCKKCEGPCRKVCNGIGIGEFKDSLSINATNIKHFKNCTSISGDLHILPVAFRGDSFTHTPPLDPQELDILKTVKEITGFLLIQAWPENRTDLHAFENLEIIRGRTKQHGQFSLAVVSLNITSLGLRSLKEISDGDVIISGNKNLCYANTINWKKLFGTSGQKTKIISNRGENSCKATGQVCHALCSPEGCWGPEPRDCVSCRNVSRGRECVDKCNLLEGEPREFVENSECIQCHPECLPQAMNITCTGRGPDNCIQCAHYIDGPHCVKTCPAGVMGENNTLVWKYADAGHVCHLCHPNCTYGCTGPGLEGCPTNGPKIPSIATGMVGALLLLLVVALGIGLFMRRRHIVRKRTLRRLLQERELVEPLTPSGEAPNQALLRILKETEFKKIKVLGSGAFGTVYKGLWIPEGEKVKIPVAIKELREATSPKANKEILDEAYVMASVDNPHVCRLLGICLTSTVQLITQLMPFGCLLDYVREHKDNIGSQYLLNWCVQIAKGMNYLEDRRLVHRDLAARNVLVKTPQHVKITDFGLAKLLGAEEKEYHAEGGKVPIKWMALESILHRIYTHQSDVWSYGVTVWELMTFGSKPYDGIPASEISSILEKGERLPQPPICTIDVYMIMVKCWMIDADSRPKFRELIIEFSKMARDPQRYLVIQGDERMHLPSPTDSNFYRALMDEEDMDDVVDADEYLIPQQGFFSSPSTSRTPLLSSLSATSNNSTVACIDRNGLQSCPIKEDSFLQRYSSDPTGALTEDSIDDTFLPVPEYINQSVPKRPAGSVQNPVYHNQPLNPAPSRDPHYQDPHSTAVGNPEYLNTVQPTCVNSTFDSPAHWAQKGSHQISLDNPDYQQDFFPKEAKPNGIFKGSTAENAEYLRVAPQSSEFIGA

Row | SMILES | composite z-score [1] | composite z-score [2] | composite z-score [3] | z-score [4] | composite z-score [5] | composite z-score [6] | composite z-score [7] | composite z-score [8] | composite z-score [9] | composite z-score [10]
1 | COC(=O)[C@@]1(Cc2ccccc2)[C@H]2c3cc(C(=O)N4CCCC4)n(C[C@H](O)CO)c3C[C@H]2CN1C(=O)c1ccccc1 | 1.06 | 0.571 | 1.01 | 0.797 (inactive) | -0.209 | -0.0288 | -0.455 | 0.0783 | -1.11 | 0.956
2 | O=C1O[C@@H](c2ccccc2)[C@@H](c2ccccc2)N2[C@@H](c3ccc(O)cc3)[C@]3(C(=O)Nc4ccc(C#CC5=CCCCC5)cc43)[C@@H](C(=O)N3CCN(c4ncccn4)CC3)[C@H]12 | 1.59 | -0.446 | -0.0675 | -0.339 (inactive) | 1.33 | 1.28 | 0.383 | 0.872 | 0.283 | -0.0915
3 | O=C1OCCC=C[C@H]2OC34C=CCN(c5ccc(Cl)cc5)C(=O)[C@H]3N(CCCCCO)C(=O)[C@@H]4C12 (stereo not given in full) | 1.87 | -0.0263 | 0.255 | -0.443 (inactive) | -0.315 | 0.0788 | -0.935 | -0.713 | -0.172 | 0.883
4 | CCN(CC)c1ccc(N2CC=CC34O[C@@H]5/C=C\CCC(C)OC(=O)C5[C@H]3C(=O)N(CCO)[C@@H]4C2=O)cc1 (stereo not given in full) | 0.752 | -0.18 | 0.477 | 0.00168 (inactive) | -0.736 | -0.565 | -0.968 | -0.421 | -0.771 | 0.907
5 | C=C(COC)/C(=C/C[C@@H](OC(=O)c1ccncc1)c1ccc(CO)o1)c1cnc2ccccc2c1 | 1.06 | -0.182 | -0.386 | 0.773 (inactive) | 1.59 | 1.35 | 1.59 | 1.57 | 1.2 | 1.87
6 | COC(=O)C[C@H]1O[C@]2(C(=O)N(C)c3ccccc32)[C@@H](C)[C@@H]1[Si](C)(C)c1ccc(C)cc1 | 0.486 | -0.276 | -0.203 | -0.283 (inactive) | 0.749 | 0.96 | 0.41 | 0.958 | 0.501 | 0.0223
7 | NCCCCCCNC(=O)[C@H]1C[C@H]2C(=O)N[C@@H](Cc3ccccc3)C(=O)N2[C@H]1c1ccc(O)cc1 | 1.3 | 0.21 | 0.456 | -1.23 (inactive) | -0.0657 | 0.481 | 0.92 | 0.533 | 0.232 | 1.1
8 | COC1(C)CN(Cc2ccccc2Br)[C@H](/C=C/c2ccccc2)[C@H](Cc2ccccc2)O1 (stereo not given in full) | -0.525 | -0.383 | -0.0981 | -0.792 (inactive) | -0.258 | -0.629 | -0.383 | -0.478 | -1.04 | -0.19
